# From PubChem BioAssay
# A selection: hits, their analogues and other compounds. The true share with any hit is near 19%.
# IL-1B inflam inh: inflammasome signaling inhibition, IL-1 beta readout; THP-1 LPS/ATP IL-1B secretion, AlphaLISA, 16 h; active compounds read low; activity change, % at 57.5 µM; 360,000 tested, 4.7% active; AID 743279; in the data active = activity change below about -50%; inconclusive = mostly about -30% to -49%
#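 THP-1 cells pretreated 1 hr with compounds (up to 57.5 uM final), then stimulated with LPS (250 ng/mL final) plus ATP (1.25 mM final); secreted IL-1B measured by AlphaLISA after 16 hr, decreased signal indicating inhibition.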
# TDP1 cell noCPT: qHTS for Inhibitors of human tyrosyl-DNA phosphodiesterase 1 (TDP1): qHTS in cells in absence of CPT; DT40 Tdp1-/- hTDP1 cells, no CPT, ATP luminescence, 48 h; 420,000 tested, 15% active; AID 686978, 2013; Potency, µM (titrated, usually from 46.2 µM), hits mostly inhibitors; also: nearly all actives have a fitted effect of over 55% in size
#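 Stably hTDP1-transfected Tdp1-null chicken DT40 cells were treated with library compounds minus camptothecin and grown for at least 48 hr at 37 °C, after which cellular ATP was quantified by luminescence.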
# ELG1 repair inh: blocks ELG1-dependent DNA repair in HEK293T cells; 330,000 tested, 2.3% active; Potency, µM (titrated, usually from 46.1 µM), hits mostly inhibitors; HEK293T ELG1-luciferase reporter, luminescence, 16 h; DNA damage induced by 5-fluorouridine; also: nearly all actives have a fitted effect of over 55% in size
#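 Reporter activity after DNA damage by 5-fluorouridine is monitored. Compound-treated cells incubate 16 hr at 37 °C, then ONE-Glo is added for 30 min before luminescence reading.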
# HT1080 IDH1KD tx: HT-1080 IDH1 knockdown cell toxicity (counter line); 360,000 tested, 2% active; HT-1080 IDH1 knockdown viability, ATP luminescence, 48 h; Potency, µM (doses to about 46.1 µM), actives largely listed as cytotoxic
#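 Using the IDH1-knockdown HT-1080 line run in the same batch and compound series as the NT line, viability after 48 h at 37 °C was determined by CellTiter-Glo luminescence and expressed as % activity.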
# DT40 TDP1 CPT: growth inhibition of DT40 Tdp1-/-;hTDP1 cells with camptothecin (screen for TDP1 inhibitors); chicken DT40 Tdp1-/-;hTDP1 cells + 20 nM CPT, ATP luminescence, 48 h; Potency, µM (highest dose often 46.2 µM), most hits filed as inhibitors; 420,000 tested, 12% active; also: nearly all actives have a fitted effect of over 55% in size
#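 Chicken DT40 Tdp1-/- cells stably complemented with human TDP1 were seeded at 400 cells/well in medium containing 20 nM camptothecin, exposed to pin-transferred compounds, and grown at 37 °C for at least 48 hr. Viability was read as ATP luminescence.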
# HT1080NT lethal: kills 2HG-producing HT-1080-NT fibrosarcoma cells; Potency, µM (top dose mostly 46.1 µM), most hits filed as cytotoxic; HT-1080-NT fibrosarcoma viability, CellTiter-Glo ATP luminescence, 48 h; 360,000 tested, 1.6% active;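 also: NT is the 2HG producing partner of a matched IDH1 knockdown line; nearly all actives have a fitted effect of over 55% in size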
#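 750 cells/well, RPMI + 5% FBS; 2 h settle, compound pin-transfer, 48 h at 37 degrees C. CellTiter-Glo 10 min RT, luminescence. Normalized to DMSO and media-only wells.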
# Numbers stand for hits; 0 = inactive; ? = inconclusive; - = no result shown; ! = not confirmed by another sample; [ ] = another dose, or the depositor's remark. Unless noted, calls follow the shape of the dose curve; as a rule, active = well fitted curve in the direction sought with a large enough effect; inconclusive = small, poorly fitted or top-dose-only effect, or another doubt; inactive = no such curve, though single readings can be large; an effect the other way counts as inactive or inconclusive.
SMILES,IL-1B inflam inh,TDP1 cell noCPT,ELG1 repair inh,HT1080 IDH1KD tx,DT40 TDP1 CPT,HT1080NT lethal
Cc1cccc(N=C2Sc3nc4c(C)c(C)ccc4cc3CN2CCN2CCOCC2)c1,-58.7,23.1µM,9.2µM,?,18.4µM,?
Nn1c(-c2ccccc2)nc2ccccc2c1=O,0,0,0,0,0,0
CCCCC[C@@H](C)N1C[C@@H](COCc2ccccc2)Oc2cc(N3CC[C@H](O)C3)ccc2S1(=O)=O,0,16µM,-,?,?,?
CCOC(=O)c1csc(-c2csc(CCNC(=O)c3ccccc3)n2)n1,0,?,-,0,?,0
Cc1cc(NC(=O)C(C)SCC(=O)Nc2ccccc2C(C)(C)C)no1 (stereo unspecified),0,15µM,0,0,?,0
Cc1ccc(Cl)cc1N1CCN(S(=O)(=O)c2cnc[nH]2)CC1,0,?,0,0,21µM,0
CC(=O)N1C(Nc2ccc(Cl)cc2)CCN1c1ccccc1 (stereo unspecified),0,0,0,?,0,0
COc1ccc(C(C)=O)cc1CSc1nc2ccccc2c(=O)n1-c1cccc(C)c1,0,18µM,?,0,18µM,0
COc1ccc(S(=O)(=O)N2CCN(C(=O)C3CC3)CC2)cc1Br,0,0,0,0,0,0
CS(=O)(=O)c1ccc2nc(NC(=O)C3=NN(c4ccccc4)C(=O)CC3)sc2c1,0,0,0,0,0,0
COC(=O)C1CCCCN1Cc1nc(N2CCCN(C(C)=O)CC2)c2ccccc2n1 (stereo unspecified),-,0,-,-,0[9.04 µM],-
COc1ccc(-c2noc(-c3ccccc3C(=O)NCc3ccco3)n2)cc1OC,?,15µM,8.2µM,0,?,0
CC(Oc1ccc(Cl)cc1)C(=O)Nc1sccc1C(N)=O (stereo unspecified),-62,16µM,?,0,?,0
O=C(CCCn1c(=O)c2cccn2c2cccnc21)Nc1ccccc1C(F)(F)F,-,0,-,-,0,-
COC(=O)C1=C(C)N(CC2CC2)C(=O)N[C@H]1c1ccc(Br)cc1,0,?,0,0,23.1µM,0
CCc1ccc(S(=O)(=O)c2nnn3c2nc(N2CCC(C)CC2)c2cc(Cl)ccc23)cc1,-,10µM,-,-,18µM,-
O=C(C=Cc1ccc2c(c1)OCO2)C1CC1,0,?,-,0,0,0
Cc1nc2ccccc2n1CCc1nc2c3ccccc3nc(SCC(=O)NCc3ccco3)n2n1,0,?,?,?,?,?
CSc1cccc(NC(=O)c2cnccn2)c1,0,0,?,0,0,0
COc1ccc(C(C(=O)NC2CCCCC2)n2c(=O)c(-c3ccco3)nc3ccccc32)cc1 (stereo unspecified),0,25.9µM,-,0,?,0
COc1ccc(-c2noc(CCC(=O)NCC3CCN(Cc4cccc(C)c4)CC3)n2)cc1,-71.9,23.1µM,?,0,?,0
COc1ccc(C2c3c(-c4c(C)cc(C)cc4O)n[nH]c3C(=O)N2Cc2ccco2)cc1 (stereo unspecified),-,16.4µM,-,-,14.6µM,-
O=C(CN1C(=O)NC(Cc2c[nH]c3ccccc23)C1=O)Nc1ccc(F)c(F)c1F (stereo unspecified),0,?,0,0,0,0
O=c1c2ccccc2cnn1Cc1ccc(Cl)c(Cl)c1,0,?,0,0,0,0
Cc1cc(CN(C)Cc2cn(C)nc2-c2ccc(Oc3ccccc3)cc2)on1,0,16.4µM,?,0,?,0
SMILES,IL-1B inflam inh,TDP1 cell noCPT,ELG1 repair inh,HT1080 IDH1KD tx,DT40 TDP1 CPT,HT1080NT lethal
COc1ccc(CC(=O)Nc2cc(S(=O)(=O)N3CCCC3)ccc2Cl)c(OC)c1,0,?,0,0,?,0
N#CCCN(C(=O)COC(=O)CNS(=O)(=O)c1ccc2ccccc2c1)c1ccccc1,0,0,?,0,0,0
Cc1cccc(N(CC(=O)NCCSc2ccccn2)S(=O)(=O)c2ccccc2)c1,0,15µM,0,0,?,0
COc1ncc2nc(-c3ccc(F)cc3)c(=O)n(C[C@H]3CCCO3)c2n1,-,0,-,-,0,-
CN1C(=O)N(CC(=O)NCc2ccc(Cl)cc2Cl)C(=O)C12CCCCC2,-54.3,0,0,0,0,0
NS(=O)(=O)c1cccc(NC(=O)COC(=O)/C(=C/c2cccs2)c2cccs2)c1,-93,23µM,?,0,?,0
CCOC(=O)c1ccc(CN(Cc2ccc(OC)cc2)S(=O)(=O)c2cccc(C(F)(F)F)c2)cc1,-,0,-,-,0,-
CC(=O)n1nc(-c2ccc(Cl)cc2)nc1NCc1ccco1,0,?,?,?,?,0
O=C(/C=C/c1ccccc1Cl)NC1CCS(=O)(=O)C1 (stereo unspecified),0,18µM,0,0,21µM,0
CC(C)CC(=O)OCc1cc(=O)n2nc(C3CCCCC3)sc2n1,-,?,-,-,0,-
Cc1ccn2c(=O)cc(COc3ccc(NC(=O)COc4ccc(Cl)cc4)cc3)nc2c1,-,0,-,-,0,-
CCn1cc(C(=O)N2CCCC(C(=O)c3cccc(C(F)(F)F)c3)C2)cn1 (stereo unspecified),0,?,-,0,?,0
Cc1cccc(-n2c(O)c(C=Nc3ccccc3O)c3ccccc3c2=O)n1,?,?,23µM,0,0,0
CC(C)(O)CN(C(=O)C(c1ccccc1)c1ccccc1)C1CCCCC1,-63,?,-,0,?,0
COc1cc(=O)n2c(c1C(=O)NCc1ccco1)CCN(Cc1cc3ccccc3[nH]1)CC2,-,0,-,-,0,-
CNC(=O)Nc1cccc(-c2cc(-c3c(Cl)cccc3Cl)no2)c1,-79,0,?,?,0,0
CCOC(=O)N1CCC(NS(=O)(=O)c2ccc(NC(C)=O)c(Cl)c2)CC1,0,8.2µM,7.3µM,0,23µM,0
Cc1ccc(CNC(=O)CSCc2ccccc2C)cc1,-,0,-,-,?,-
CCCC(CCC)C(N)=O,-,0,-,-,0,-
COc1ccc(C)cc1COC(=O)c1[nH]c(C)c(C(C)=O)c1C,0,16.4µM,0,0,20.6µM,0
Cc1ccc(OC/C(=N\O)C(C)(C)C)c([N+](=O)[O-])c1,-82.3,0,0,0,0,0
Cc1ccc(S(=O)(=O)c2nc(S(C)(=O)=O)sc2N2CCN(C)CC2)cc1,?,0,0,0,0,0
Nc1c(C(O)(C(F)(F)F)C(F)(F)F)cc(C(O)(C(F)(F)F)C(F)(F)F)c2ccccc12,-96,?,?,23µM,?,21µM
CCOC(=O)c1cc2c(=O)n3ccccc3nc2n(Cc2ccco2)c1=NC(=O)c1ccc(Br)cc1,-,0,-,-,18µM,-
CC(C)(C)OC(=O)N(CCc1ccccc1)Cc1cccc(OCc2cccc(NC(=O)C3CCC3)c2)c1,0,?,-,0,?,0
Cc1cc(N2CCCC2=O)ccc1S(=O)(=O)NC1CCCCC1,0,20.6µM,?,0,?,0
CCn1c2ccc(F)cc2c2nnc(SCCN3CCCCC3)nc21,?,16.4µM!,0,0,?,0
COc1ccc(C2N=C(Nc3nc4ccccc4o3)NC3=C2C(=O)CC(C)(C)C3)cc1 (stereo unspecified),-,6.3µM,-,-,6.3µM,-
